# Test results from paper PMC7862700, “An all-to-all approach to the identification of sequence-specific readers for epigenetic DNA modifications on cytosine”.
# Legend:
# Assay in all cases: DAPPL (digital affinity profiling via proximity ligation, sequencing); 10 mM Tris-HCl pH 7.5, 50 mM NaCl, 1 mM DTT, 4% glycerol, room temperature, 30 min; GST-TFs on glutathione beads, 16-mer random dsDNA library, 0.1% formaldehyde crosslink after washing; high values mean tight binding
# FLI1 = target: T1, FLI1 (Homo sapiens, UniProt Q01543 1-452); conditions: protein: recombinant; tags: N-terminal GST; dsDNA, one strand shown
# T1 sequence: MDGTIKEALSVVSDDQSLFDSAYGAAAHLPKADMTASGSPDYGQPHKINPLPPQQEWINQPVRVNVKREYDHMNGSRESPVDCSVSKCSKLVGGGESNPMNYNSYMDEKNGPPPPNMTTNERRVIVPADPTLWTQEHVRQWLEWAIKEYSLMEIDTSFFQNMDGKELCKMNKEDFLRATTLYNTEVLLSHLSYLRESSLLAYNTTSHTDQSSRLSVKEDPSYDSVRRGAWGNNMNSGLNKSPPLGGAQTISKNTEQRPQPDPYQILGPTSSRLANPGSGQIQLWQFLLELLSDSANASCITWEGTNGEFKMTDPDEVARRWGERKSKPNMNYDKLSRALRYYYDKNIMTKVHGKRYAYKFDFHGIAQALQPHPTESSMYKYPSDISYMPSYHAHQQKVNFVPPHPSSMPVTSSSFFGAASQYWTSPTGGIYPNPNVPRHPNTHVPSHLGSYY
# Method in brief: (§1)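 The binding signal reported is, for every hexamer, its read frequency for a factor over its read frequency for the tag-only sample. Reads came from pools of yeast-expressed, GST-fused human transcription factors on glutathione beads, barcoded with DNA and mixed with that sample, which were incubated with 200 nmole of a random double-stranded 16-mer DNA library in Tris/NaCl/DTT/glycerol buffer at room temperature for 30 min. After washing, the pools were crosslinked with 0.1% formaldehyde, proximity-ligated with BsaI/T4 ligase for 1 h at 37 °C, PCR-amplified and sequenced on an Illumina NextSeq500.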
# ELK1 = target: T2, ELK1 (Homo sapiens, UniProt P19419 1-428); conditions: protein: recombinant; tags: N-terminal GST; dsDNA, one strand shown
# T2 sequence: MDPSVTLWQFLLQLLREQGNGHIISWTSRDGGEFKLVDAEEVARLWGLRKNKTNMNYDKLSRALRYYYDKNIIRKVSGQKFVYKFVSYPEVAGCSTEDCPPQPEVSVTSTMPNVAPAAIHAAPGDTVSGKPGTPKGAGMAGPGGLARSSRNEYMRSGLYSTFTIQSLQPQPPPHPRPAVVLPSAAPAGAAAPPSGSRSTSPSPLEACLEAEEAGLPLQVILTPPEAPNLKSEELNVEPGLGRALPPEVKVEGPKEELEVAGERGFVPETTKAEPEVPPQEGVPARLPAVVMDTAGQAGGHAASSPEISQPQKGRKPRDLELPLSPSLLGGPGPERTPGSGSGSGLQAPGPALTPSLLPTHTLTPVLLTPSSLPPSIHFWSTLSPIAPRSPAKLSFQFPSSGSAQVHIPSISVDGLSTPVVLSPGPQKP
# Method in brief: as §1
# GABPA = target: T3, GABPA (Homo sapiens, UniProt Q06546 1-454); conditions: protein: recombinant; tags: N-terminal GST; dsDNA, one strand shown
# T3 sequence: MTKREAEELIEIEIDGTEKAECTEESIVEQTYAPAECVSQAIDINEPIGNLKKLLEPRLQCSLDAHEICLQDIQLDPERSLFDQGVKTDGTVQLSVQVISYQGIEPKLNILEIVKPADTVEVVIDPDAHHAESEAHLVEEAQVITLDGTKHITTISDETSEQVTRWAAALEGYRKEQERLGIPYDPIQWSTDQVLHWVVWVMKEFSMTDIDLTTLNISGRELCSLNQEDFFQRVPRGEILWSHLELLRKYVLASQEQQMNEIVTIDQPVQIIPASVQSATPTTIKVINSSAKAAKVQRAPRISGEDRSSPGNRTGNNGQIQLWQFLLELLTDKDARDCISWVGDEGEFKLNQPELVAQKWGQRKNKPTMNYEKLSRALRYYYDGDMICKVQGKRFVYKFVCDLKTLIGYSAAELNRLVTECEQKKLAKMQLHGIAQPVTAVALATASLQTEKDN
# Method in brief: as §1
# ERG = target: T4, ERG (Homo sapiens, UniProt P11308 1-479); conditions: protein: recombinant; tags: N-terminal GST; dsDNA, one strand shown
# T4 sequence: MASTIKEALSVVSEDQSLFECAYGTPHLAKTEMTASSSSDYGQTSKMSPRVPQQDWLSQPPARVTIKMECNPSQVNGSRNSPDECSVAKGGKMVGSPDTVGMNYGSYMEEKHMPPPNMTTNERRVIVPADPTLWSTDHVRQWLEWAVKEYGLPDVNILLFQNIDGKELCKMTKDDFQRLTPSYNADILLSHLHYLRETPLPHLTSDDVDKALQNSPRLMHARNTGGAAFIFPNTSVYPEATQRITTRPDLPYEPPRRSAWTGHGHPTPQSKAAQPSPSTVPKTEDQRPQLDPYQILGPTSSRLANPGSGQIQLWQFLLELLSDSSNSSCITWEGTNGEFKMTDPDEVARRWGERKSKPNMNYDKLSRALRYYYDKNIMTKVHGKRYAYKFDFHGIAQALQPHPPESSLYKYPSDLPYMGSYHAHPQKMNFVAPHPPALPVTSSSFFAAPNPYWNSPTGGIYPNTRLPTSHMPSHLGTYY
# Method in brief: as §1
# ELF1 = ELF1 (Homo sapiens, UniProt P32519 1-619); conditions: protein: recombinant; tags: N-terminal GST; dsDNA, one strand shown
# ELF1, sequence (P32519 whole entry): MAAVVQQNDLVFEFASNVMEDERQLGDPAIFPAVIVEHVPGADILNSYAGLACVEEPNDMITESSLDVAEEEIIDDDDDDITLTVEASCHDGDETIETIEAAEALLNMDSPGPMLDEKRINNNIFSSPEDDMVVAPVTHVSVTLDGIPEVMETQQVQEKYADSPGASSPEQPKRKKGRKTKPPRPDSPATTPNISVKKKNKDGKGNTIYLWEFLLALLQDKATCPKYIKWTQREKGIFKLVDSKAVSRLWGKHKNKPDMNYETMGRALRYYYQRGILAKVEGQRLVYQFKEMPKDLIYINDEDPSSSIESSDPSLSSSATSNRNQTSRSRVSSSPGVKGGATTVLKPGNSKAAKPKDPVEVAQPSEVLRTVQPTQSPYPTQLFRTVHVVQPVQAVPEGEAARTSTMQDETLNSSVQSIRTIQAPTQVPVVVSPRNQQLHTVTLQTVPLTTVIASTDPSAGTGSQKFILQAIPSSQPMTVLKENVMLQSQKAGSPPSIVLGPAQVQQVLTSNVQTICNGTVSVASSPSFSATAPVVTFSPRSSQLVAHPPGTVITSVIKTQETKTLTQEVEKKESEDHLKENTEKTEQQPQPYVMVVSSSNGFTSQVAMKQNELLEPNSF
# Method in brief: as §1
# SPI1 = SPI1 (Homo sapiens, UniProt P17947 1-270); conditions: protein: recombinant; tags: N-terminal GST; dsDNA, one strand shown
# Method in brief: as §1
# SPIB = SPIB (Homo sapiens, UniProt Q01892 1-262); conditions: protein: recombinant; tags: N-terminal GST; dsDNA, one strand shown
# SPIB, sequence (Q01892 whole entry): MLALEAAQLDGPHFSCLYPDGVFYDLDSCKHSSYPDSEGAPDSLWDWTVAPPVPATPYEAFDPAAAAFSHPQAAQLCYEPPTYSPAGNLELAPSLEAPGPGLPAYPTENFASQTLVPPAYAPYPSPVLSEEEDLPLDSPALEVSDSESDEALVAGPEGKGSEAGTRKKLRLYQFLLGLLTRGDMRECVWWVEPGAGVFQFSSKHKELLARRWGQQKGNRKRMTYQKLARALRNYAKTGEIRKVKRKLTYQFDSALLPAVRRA
# Method in brief: as §1
# ELK3 = target: T5, ELK3 (Homo sapiens, UniProt P41970 1-407); conditions: protein: recombinant; tags: N-terminal GST; dsDNA, one strand shown
# T5 sequence: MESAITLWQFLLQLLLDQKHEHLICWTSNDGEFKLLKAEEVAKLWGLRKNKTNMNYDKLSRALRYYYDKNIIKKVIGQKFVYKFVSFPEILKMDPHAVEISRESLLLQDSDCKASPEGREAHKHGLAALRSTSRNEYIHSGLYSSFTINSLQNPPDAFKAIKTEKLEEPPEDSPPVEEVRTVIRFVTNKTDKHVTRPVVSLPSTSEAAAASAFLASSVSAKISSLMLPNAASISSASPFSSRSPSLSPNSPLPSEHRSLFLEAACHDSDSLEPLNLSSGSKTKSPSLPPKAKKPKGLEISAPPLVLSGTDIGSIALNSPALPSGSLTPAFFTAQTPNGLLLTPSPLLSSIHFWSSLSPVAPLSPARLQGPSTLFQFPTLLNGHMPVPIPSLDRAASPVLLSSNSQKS
# Method in brief: as §1
# FEV = target: T6, FEV (Homo sapiens, UniProt Q99581 1-238); conditions: protein: recombinant; tags: N-terminal GST; dsDNA, one strand shown
# T6 sequence: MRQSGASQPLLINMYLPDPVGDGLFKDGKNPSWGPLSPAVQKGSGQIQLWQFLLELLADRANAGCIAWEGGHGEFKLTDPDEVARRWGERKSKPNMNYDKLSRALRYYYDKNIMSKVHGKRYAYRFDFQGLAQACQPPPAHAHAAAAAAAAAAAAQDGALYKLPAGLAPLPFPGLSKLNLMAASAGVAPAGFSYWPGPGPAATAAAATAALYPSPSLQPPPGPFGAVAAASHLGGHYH
# Method in brief: as §1
# ETV5 = ETV5 (Homo sapiens, UniProt P41161 1-510); conditions: protein: recombinant; tags: N-terminal GST; dsDNA, one strand shown
# ETV5, sequence (P41161 whole entry): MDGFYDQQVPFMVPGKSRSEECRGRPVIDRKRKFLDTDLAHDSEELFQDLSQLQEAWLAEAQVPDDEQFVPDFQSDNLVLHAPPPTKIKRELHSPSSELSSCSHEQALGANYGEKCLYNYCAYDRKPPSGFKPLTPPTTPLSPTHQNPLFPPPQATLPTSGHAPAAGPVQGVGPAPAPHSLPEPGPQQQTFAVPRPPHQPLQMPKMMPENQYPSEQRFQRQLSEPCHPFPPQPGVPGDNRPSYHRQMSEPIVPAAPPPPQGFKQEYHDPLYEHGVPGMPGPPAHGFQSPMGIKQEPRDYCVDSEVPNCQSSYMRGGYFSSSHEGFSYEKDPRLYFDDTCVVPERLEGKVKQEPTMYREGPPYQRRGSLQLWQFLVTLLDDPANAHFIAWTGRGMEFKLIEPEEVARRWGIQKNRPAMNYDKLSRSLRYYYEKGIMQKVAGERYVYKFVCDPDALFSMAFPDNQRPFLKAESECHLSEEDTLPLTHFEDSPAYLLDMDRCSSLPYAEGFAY
# Method in brief: as §1
# HSF1 = HSF1 (Homo sapiens, UniProt Q00613 1-529); conditions: protein: recombinant; tags: N-terminal GST; chain copies: 3; dsDNA, one strand shown
# HSF1, sequence (Q00613 whole entry): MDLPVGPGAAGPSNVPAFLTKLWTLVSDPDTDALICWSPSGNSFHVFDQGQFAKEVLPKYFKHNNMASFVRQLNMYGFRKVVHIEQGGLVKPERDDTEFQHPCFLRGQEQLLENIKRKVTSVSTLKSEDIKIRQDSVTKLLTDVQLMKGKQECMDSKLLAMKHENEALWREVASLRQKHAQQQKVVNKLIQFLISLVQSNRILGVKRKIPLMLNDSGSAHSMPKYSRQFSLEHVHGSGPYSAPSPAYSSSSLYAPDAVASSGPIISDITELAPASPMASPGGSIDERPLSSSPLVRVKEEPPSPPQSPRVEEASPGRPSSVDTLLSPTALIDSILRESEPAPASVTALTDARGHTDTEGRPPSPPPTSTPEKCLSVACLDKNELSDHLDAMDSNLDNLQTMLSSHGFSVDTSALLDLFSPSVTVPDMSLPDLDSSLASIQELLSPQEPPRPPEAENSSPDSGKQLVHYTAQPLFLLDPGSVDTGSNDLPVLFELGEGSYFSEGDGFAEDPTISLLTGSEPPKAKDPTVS
# Method in brief: as §1
# ELF4 = ELF4 (Homo sapiens, UniProt Q99607 1-663); conditions: protein: recombinant; tags: N-terminal GST; dsDNA, one strand shown
# ELF4, sequence (Q99607 whole entry): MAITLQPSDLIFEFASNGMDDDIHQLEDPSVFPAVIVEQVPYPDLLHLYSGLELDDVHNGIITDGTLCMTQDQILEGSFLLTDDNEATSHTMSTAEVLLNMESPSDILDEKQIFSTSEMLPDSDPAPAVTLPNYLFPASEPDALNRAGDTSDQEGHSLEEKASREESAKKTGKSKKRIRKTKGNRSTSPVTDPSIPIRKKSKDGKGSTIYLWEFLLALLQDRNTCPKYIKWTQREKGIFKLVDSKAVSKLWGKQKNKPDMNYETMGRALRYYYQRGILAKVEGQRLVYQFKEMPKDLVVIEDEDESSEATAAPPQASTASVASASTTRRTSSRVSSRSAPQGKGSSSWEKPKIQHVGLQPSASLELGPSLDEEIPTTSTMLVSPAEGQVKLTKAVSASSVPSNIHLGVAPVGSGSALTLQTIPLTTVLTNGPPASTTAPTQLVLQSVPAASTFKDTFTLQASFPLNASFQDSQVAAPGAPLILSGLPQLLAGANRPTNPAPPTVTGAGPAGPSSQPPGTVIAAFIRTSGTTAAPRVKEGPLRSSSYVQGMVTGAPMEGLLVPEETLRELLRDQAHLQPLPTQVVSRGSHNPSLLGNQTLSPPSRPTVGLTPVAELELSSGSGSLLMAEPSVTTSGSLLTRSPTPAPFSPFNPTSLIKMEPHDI
# Method in brief: as §1
# ELK4 = target: T7, ELK4 (Homo sapiens, UniProt P28324-2 1-405); conditions: protein: recombinant; tags: N-terminal GST; dsDNA, one strand shown
# T7 sequence: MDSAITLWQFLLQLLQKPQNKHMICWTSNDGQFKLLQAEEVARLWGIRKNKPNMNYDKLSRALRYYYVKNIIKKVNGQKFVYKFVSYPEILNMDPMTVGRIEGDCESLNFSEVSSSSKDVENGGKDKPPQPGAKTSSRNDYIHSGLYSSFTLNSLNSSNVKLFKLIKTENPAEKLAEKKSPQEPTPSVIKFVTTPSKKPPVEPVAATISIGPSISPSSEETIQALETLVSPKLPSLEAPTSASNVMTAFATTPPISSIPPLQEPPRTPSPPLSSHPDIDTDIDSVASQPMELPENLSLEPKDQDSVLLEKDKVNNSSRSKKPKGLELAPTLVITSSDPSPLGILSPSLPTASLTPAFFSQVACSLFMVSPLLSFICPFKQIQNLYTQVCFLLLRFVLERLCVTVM
# Method in brief: as §1
# ETV2 = target: T8, ETV2 (Homo sapiens, UniProt O00321 1-342); conditions: protein: recombinant; tags: N-terminal GST; dsDNA, one strand shown
# T8 sequence: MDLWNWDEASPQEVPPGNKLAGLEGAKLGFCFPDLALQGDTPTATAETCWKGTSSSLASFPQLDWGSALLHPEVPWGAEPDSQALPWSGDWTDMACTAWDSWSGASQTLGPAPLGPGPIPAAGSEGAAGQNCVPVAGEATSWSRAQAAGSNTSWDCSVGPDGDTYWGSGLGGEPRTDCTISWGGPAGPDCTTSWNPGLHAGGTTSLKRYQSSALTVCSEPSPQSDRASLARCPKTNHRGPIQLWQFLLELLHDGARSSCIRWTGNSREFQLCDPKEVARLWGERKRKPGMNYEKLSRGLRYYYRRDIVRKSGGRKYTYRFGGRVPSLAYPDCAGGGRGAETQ
# Method in brief: as §1
# ELF3 = target: T9, ELF3 (Homo sapiens, UniProt P78545 1-371); conditions: protein: recombinant; tags: N-terminal GST; dsDNA, one strand shown
# T9 sequence: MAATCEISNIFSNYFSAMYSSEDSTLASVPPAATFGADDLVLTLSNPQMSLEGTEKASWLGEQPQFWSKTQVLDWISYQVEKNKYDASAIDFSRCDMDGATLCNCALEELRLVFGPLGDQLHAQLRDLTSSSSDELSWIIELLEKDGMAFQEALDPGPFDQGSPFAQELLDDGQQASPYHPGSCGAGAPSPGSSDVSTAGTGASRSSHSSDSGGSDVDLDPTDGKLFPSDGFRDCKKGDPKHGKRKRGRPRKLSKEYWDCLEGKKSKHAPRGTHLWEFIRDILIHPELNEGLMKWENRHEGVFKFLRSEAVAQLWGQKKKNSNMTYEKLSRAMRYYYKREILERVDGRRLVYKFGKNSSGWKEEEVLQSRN
# Method in brief: as §1
# CRX = CRX (Homo sapiens, UniProt O43186 1-299); conditions: protein: recombinant; tags: N-terminal GST; dsDNA, one strand shown
# CRX, sequence (O43186 whole entry): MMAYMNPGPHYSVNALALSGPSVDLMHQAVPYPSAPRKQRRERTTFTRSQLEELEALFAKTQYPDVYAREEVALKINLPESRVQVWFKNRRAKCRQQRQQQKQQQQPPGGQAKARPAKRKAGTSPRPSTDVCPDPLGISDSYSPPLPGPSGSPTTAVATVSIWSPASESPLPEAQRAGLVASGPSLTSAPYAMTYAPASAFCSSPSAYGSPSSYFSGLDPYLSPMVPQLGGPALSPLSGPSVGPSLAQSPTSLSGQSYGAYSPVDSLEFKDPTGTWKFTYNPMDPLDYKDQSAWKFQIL
# Method in brief: as §1
# ETV1 = ETV1 (Homo sapiens, UniProt P50549 1-477); conditions: protein: recombinant; tags: N-terminal GST; dsDNA, one strand shown
# ETV1, sequence (P50549 whole entry): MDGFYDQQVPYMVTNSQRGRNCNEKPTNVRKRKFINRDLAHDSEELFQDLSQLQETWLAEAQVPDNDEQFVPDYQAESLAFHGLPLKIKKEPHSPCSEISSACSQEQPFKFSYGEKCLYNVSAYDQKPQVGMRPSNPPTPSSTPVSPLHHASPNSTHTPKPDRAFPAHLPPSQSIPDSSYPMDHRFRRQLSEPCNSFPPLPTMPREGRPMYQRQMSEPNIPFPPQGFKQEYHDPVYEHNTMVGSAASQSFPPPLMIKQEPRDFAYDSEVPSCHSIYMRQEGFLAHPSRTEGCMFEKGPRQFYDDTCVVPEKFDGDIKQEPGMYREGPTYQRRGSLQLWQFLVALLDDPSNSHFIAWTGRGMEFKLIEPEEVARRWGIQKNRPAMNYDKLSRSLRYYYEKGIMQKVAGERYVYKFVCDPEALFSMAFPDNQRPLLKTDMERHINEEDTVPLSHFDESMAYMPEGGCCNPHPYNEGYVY
# Method in brief: as §1
sequence,measurement,setting,value
CAAAGC,binding signal,FLI1,"1.08 fold enrichment (6-mer frequency, TF over GST control)"
same,binding signal,ELK1,"1.02 fold enrichment (6-mer frequency, TF over GST control)"
same,binding signal,GABPA,"1.16 fold enrichment (6-mer frequency, TF over GST control)"
same,binding signal,ERG,"1 fold enrichment (6-mer frequency, TF over GST control)"
same,binding signal,ELF1,"1.17 fold enrichment (6-mer frequency, TF over GST control)"
same,binding signal,SPI1,"1.03 fold enrichment (6-mer frequency, TF over GST control)"
same,binding signal,SPIB,"1.04 fold enrichment (6-mer frequency, TF over GST control)"
same,binding signal,ELK3,"1.1 fold enrichment (6-mer frequency, TF over GST control)"
same,binding signal,FEV,"1.14 fold enrichment (6-mer frequency, TF over GST control)"
same,binding signal,ETV5,"1.05 fold enrichment (6-mer frequency, TF over GST control)"
same,binding signal,HSF1,"1.04 fold enrichment (6-mer frequency, TF over GST control)"
same,binding signal,ELF4,"1.05 fold enrichment (6-mer frequency, TF over GST control)"
same,binding signal,ELK4,"1.24 fold enrichment (6-mer frequency, TF over GST control)"
same,binding signal,ETV2,"1.09 fold enrichment (6-mer frequency, TF over GST control)"
same,binding signal,ELF3,"1.03 fold enrichment (6-mer frequency, TF over GST control)"
same,binding signal,CRX,"1.3 fold enrichment (6-mer frequency, TF over GST control)"
same,binding signal,ETV1,"1.08 fold enrichment (6-mer frequency, TF over GST control)"
